The panel holds about 83,000 compounds, 20% with a hit somewhere; the sample as a whole holds those more often.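 Method: cells in 96-well plates; compound added at one concentration; 48 h incubation; percent growth measured; values under 10 scored active.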 Calls of active or inactive are those of the source.

This test concerns MOLT-4 leukemia. The test can be described thus: NCI-60 one-dose screen, 48 h (100 = growth as untreated, 0 = no growth, -100 = all killed). The conditions noted are these: 10 µM unless noted. Here is the method:
Growth inhibition of the MOLT-4 human tumor cell line is measured as a screen for anti-cancer activity. Cells are grown in 96 well plates and exposed to the test compound for 48 hours. Compounds are tested at a single concentration, which is 10^-5 M for most compounds. The reported endpoint is percent growth (GI% or GIPRCNT), where numbers from 0 - 100% represent growth inhibition, and numbers from -100% - 0 represent cell death. For example, a value of 40 represents 60% growth inhibition. A value of 0 means no net growth occurred over the course of the experiment. A value of -40 indicates 40% of cells at the beginning of the experiment died by the end of the experiment. A value of -100 means all cells are dead at the end of the experiment.
NCI-60 Human Tumor Cell Lines Screen was performed using the standard one-dose NCI protocol, which is described in more detail at https://dtp.cancer.gov/discovery_development/nci-60/default.htm.
Compounds with GIPRCNT values below 10 were considered active. Activity score was based on GIPRCNT using the following formula: […]
Score is 0 for GIPRCNT values of 100 or above, 50 for GIPRCNT values of 0, and 100 for GIPRCNT values of -100.
With `CC(=O)N(Cc1ccccc1)c1nc2ccc(O)c(CN(C)C)c2s1`, the growth was 112% (inactive).
On to `COc1cc2c3c(n(CCCCNCCCn4c5c(c6cc(OC)c(OC)cc6c4=O)C(=O)c4cc6c(cc4-5)OCO6)c(=O)c2cc1OC)-c1cc2c(cc1C3=O)OCO2`, for which the growth is 96.5% (inactive).
In the case of `O=[N+]([O-])/C(=C\c1ccco1)c1ccccc1Cl`, the growth was 74.1% (inactive).
With `CC[C@]12C=CCN3CC[C@@]4(c5ccc(OC)cc5N(C)[C@H]4[C@@](O)(C(=O)OC)[C@@H]1OC(=O)CCCN1CCOCC1)[C@@H]32`, the growth is 102% (inactive).
As to `CC(C)(CO)N(CCO)CCO`, the growth was 104% (inactive).
`CCCCCCCCCCCCCCCCCCOc1ccccc1CC(=O)OCC[N+]1(C)CCOCC1`: the growth was 46.9% (inactive).
As for `Cn1cc(-c2ccc3cc(-c4ccc(CC(=O)Nc5cc(C(C)(C)C)on5)cc4)cnc3c2)cn1`, the growth is 4.87% (active).
Turning to `COc1cc(-c2nc(SCCC(C)C)nc(N3CCOCC3)c2C#N)cc(OC)c1OC`, the growth is 89.2% (inactive).
`COc1ccc(-c2oc(=O)ccc2-c2cc(OC)c(OC)c(OC)c2)cc1O`: the growth is 20.5% (inactive).
For the compound `O=C(N/N=C/c1ccc(O)cc1O)c1ccc(Nc2ccnc(C(F)(F)F)c2)cc1`, the growth was 73.7% (inactive).
For `CC(C)CCC[C@@H](C)C1CCC2C3CCC4=C/C(=N/OCCN(C)C)CC[C@]4(C)C3CC[C@@]21C` (stereo not given in full), the growth was 49.2% (inactive).
`COc1ccc(NC(=O)c2sc3nc(C)c(C(O)c4ccccc4)cc3c2N)cc1` (stereo not given): the growth was 12.5% (inactive).
In the case of `N#Cc1c(N2CCOCC2)nc(=S)[nH]c1-c1ccccc1`, the growth is 73.6% (inactive).
On to `CN(C)c1ccc(C(=NO)c2ccc(N(C)C)cc2)cc1`, for which the growth is 31.7% (inactive).
As for `CNCc1cccc2c1OCCOCCN(C)C(=O)CN(C)S(=O)(=O)c1ccc(cc1)-c1cnc(N)c(n1)C(=O)N2`, the growth was -1.69% (active).
With `Cn1cc(-c2nonc2-c2c[nH]c3ccccc23)c2ccccc21` the figure was 8.23% (active).
Under `CN1C(=O)N(C)C2C1NC(=S)N2/N=C/C=C/c1ccccc1[N+](=O)[O-]` (stereo not given) stands 27.8% (inactive); under `CC(C)c1ccc(-n2c(=S)[nH]c3sc4c(c3c2=O)CCC(=O)C4)cc1`, 75.7% (inactive); under `COc1ccc(C2CC(c3ccc(Nc4nc(Nc5ccc(F)cc5)nc(Nc5ccc(F)cc5)n4)cc3)=NN2C(C)=O)cc1` (stereo not given), 34.6% (inactive).
Under `Cc1[nH]c(/C=C/C(=O)c2ccc(C(F)(F)F)c(F)c2)c(C)c1C(=O)NCC(C)C` stands 101% (inactive).
For the compound `CCN1CCN(CC(=O)Nc2nc3ccc(NCc4ccc(Br)cc4)cc3s2)CC1`, the growth was 31.7% (inactive).
With `CCOC(=O)n1cc(-c2nonc2-c2cn(C)c3ccccc23)c2ccccc21` the figure was 23.2% (inactive); with `CC(C(=O)O)n1c(O)c(C=Nc2cccnc2)sc1=S` (stereo not given), 94% (inactive); with `O=C1C(Cl)=C(NCCN2CCOCC2)C(=O)c2ncccc21`, 8.73% (active).
Regarding `COC(=O)C1=C(C)NC(C)=C(C(=O)OCC(C)C)C1c1ccccc1[N+](=O)[O-]` (stereo not given), the growth is 43.6% (inactive).
In the case of `COc1cc(C(=O)/C=C/c2c(-c3cccs3)nc3ccccn23)cc(OC)c1OC`, the growth was -0.559% (active).
For the compound `CN(Cc1cnc2nc(N)nc(N)c2n1)c1c(Cl)cc(C(=O)NC(CCC(=O)O)C(=O)O)cc1Cl` (stereo not given), the growth is 25.8% (inactive).
Under `COc1ccc2nc3cc(Cl)ccc3c(NCCN)c2c1` stands -40.9% (active); under `CN(C)Cc1ccc(C(=O)Nc2ccc3ncnc(Nc4ccc(Oc5cccc(F)c5)c(Cl)c4)c3c2)cc1`, -13.2% (active); under `Cc1ccc(C)c2c1C(O)(C#Cc1ccccc1)c1ccccc1C2(O)C#Cc1ccccc1` (stereo not given), 19.5% (inactive).
`Cc1ncc(C(=O)Nc2ccc(CN3CCN(C)CC3)c(C(F)(F)F)c2)cc1C#Cc1cnc(N)c2ccncc12`: the growth was -42.5% (active).
As to `CCCCCCOC(=O)CC1=C(C)/C(=C/c2[nH]c(-c3ccc[nH]3)cc2OC)N=C1C`, the growth is -30.3% (active).
For the compound `COc1ccc(C2CC(c3ccc4c(c3)OCO4)=Nc3c(N)ncnc3N2)cc1` (stereo not given), the growth was 91.9% (inactive).
Under `Cn1cc(-c2nn3cc(-c4ccccc4)nc3s2)c2ccccc21` stands 65.3% (inactive); under `O=C(O)C1CN(c2cccc(Cl)c2)N(c2cccc(Cl)c2)C1=O` (stereo not given), 88.8% (inactive); under `O=C1Nc2ccc(F)cc2/C1=C\c1nc(-c2ccccc2F)n2ccccc12`, 81.2% (inactive).
Regarding `CN(C)c1ccc(/C=C2/C=C(c3ccccc3)OC2=O)cc1`, the growth is 49.7% (inactive).
As for `Nc1n[nH]c2ccc([C@@H]3Nc4cc5[nH]ncc5cc4[C@H]4C5CCC(C5)[C@@H]34)cc12` (stereo not given in full), the growth is 22.5% (inactive).
With `COc1cc(-c2nc3occn3c2-c2ccnc(NCCCNS(=O)(=O)c3ccccc3)n2)ccc1F`, the growth was 11% (inactive).
Under `COc1cccc(C(=O)OCC(O)C(=O)NC23CC4CC(CC(C4)C2)C3)c1` (stereo not given) stands 95.4% (inactive).

Source of the values: PubChem BioAssay (NCI).
